# HT1080-NT tox = kills 2HG-producing HT-1080-NT fibrosarcoma cells; Potency, µM (series often up to 46.1 µM), inactives show at the highest dose activity, negative = less viability, hits mostly cytotoxic; HT-1080-NT fibrosarcoma viability, CellTiter-Glo ATP luminescence, 48 h; 360,000 tested, 1.6% active;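 note: NT is the 2HG producing partner of a matched IDH1 knockdown line; potency is the fitted concentration of half-maximal effect; 0% = DMSO-treated cells and -100% = media-only wells without cells; nearly all actives have a fitted effect of over 55% in size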
#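 Fibrosarcoma NT cells, 750 per well in 5% FBS RPMI, were exposed to compound for 48 hours. Viability: CellTiter-Glo luminescence.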
# HT1080 IDH1KD tx = HT-1080 IDH1 knockdown cell toxicity (counter line); 360,000 tested, 2% active; AID 686971; HT-1080 IDH1 knockdown viability, ATP luminescence, 48 h; Potency, µM (titrated, usually from 46.1 µM), inactives show at the highest dose activity, negative = toxicity, usual class: cytotoxic;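 note: potency is the fitted concentration of half-maximal effect; 0% = DMSO wells and -100% = cell-free medium wells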
#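 Cytotoxicity counter-line: IDH1KD HT-1080, 48 h, CellTiter-Glo. Curves classed by r2, magnitude and activity.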
# TDP1 cell noCPT = qHTS for Inhibitors of human tyrosyl-DNA phosphodiesterase 1 (TDP1): qHTS in cells in absence of CPT. Potency, µM (top dose mostly 46.2 µM), inactives show at the highest dose activity change, negative = growth inhibition, actives largely listed as inhibitors. 420,000 tested, 15% active. DT40 Tdp1-/- hTDP1 cells, no CPT, ATP luminescence, 48 h; note: potency is the fitted concentration of half-maximal effect; nearly all actives have a fitted effect of over 55% in size
#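 Readout: luminescence from CellTiter-Glo after 30 min in the dark at RT. Cells: DT40 Tdp1-/- with stable hTDP1, 400/well. Exposure: compounds alone, ≥48 hr, 37 °C.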
# TDP1 cell CPT = growth inhibition of DT40 Tdp1-/-;hTDP1 cells with camptothecin (screen for TDP1 inhibitors) | chicken DT40 Tdp1-/-;hTDP1 cells + 20 nM CPT, ATP luminescence, 48 h | Potency, µM (top dose mostly 46.2 µM), for inactives: at the highest dose activity change, negative = growth inhibition, most hits filed as inhibitors | 420,000 tested, 12% active | AID 686979; note: potency is the fitted concentration of half-maximal effect; nearly all actives have a fitted effect of over 55% in size
#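 Cell growth measured by CellTiter-Glo luminescence after a minimum 48 h, 37 C compound exposure with 20 nM CPT in Tdp1-knockout DT40 cells stably expressing hTDP1, seeded 400/well; qHTS titration format.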
# IL-1B inflam inh = blocks inflammasome-driven IL-1 beta release; THP-1 LPS/ATP IL-1B secretion, AlphaLISA, 16 h; stronger effect = lower value; activity change, % at 57.5 µM; 360,000 tested, 4.7% active; AID 743279; in the data active = activity change below about -50%; inconclusive = mostly about -30% to -49%
#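 THP-1 cells pretreated 1 hr with compounds (up to 57.5 uM final), then stimulated with LPS (250 ng/mL final) plus ATP (1.25 mM final); secreted IL-1B measured by AlphaLISA after 16 hr, decreased signal indicating inhibition.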
# * hit, by the source's call; i = inactive; ? = inconclusive; . = no result given; ! = a repeat was not active; [ ] = another dose, or the depositor's remark. Hits are enriched below; roughly 19% of the tested compounds scored in any of these assays. Unless noted, calls come from the whole dose curve; as a rule, active = well fitted curve in the direction sought with a large enough effect; inconclusive = small, poorly fitted or top-dose-only effect, or another doubt; inactive = no such curve, though single readings can be large; an effect the other way counts as inactive or inconclusive. Unless noted, % is set by controls: 0 for no effect and ±100 for the full control effect.
SMILES,HT1080-NT tox,HT1080 IDH1KD tx,TDP1 cell noCPT,TDP1 cell CPT,IL-1B inflam inh
Cc1cccc(N2CCN(C(=O)CCCCn3c(=O)[nH]c4ccsc4c3=O)CC2)c1C,.,.,18µM*,?,.
CN1C(C(=O)NCc2cccc(C(F)(F)F)c2)CC2Cn3c(nc4cc5ccccc5cc43)C21 (centres undefined),-3%,-3%,18µM*,?,-7
COC(=O)C1=C(c2cccc(C#N)c2)C[C@@H]2CC[C@H]1N2C(=O)N1CCOCC1,2%,-2%,?,-19%,18
CSCC[C@H](NC(=O)[C@H](Cc1ccccc1)NC(=O)CNC(=O)CNC(=O)[C@@H](N)Cc1ccc(O)cc1)C(=O)O,.,.,-2%[4.12 µM],0%[4.12 µM],.
c1ccc2c[n+](CCCCCCCCCC[n+]3ccc4ccccc4c3)ccc2c1,-17%,?,8.3µM*,10µM*,.
CN(Cc1ccccc1)C(=O)Cn1c(=O)oc2cc(S(=O)(=O)NCc3ccccc3)ccc21,-15%,-14%,21µM*,15µM*,0
CCC[N+]12CCC(CC1)C(=C(c1ccccc1)c1ccccc1)C2,-9%,-9%,21µM*,15µM*,i
CC(=NC(C)c1ccccc1)c1c(O)[nH]c(=O)[nH]c1=O (centres undefined),-29%[9.24 µM],-17%,-27%,?,36
O=C(NCC1=C(c2cccc3ccccc23)C[C@@H]2CC[C@H]1N2Cc1ccco1)c1ccncc1,-20%,-12%,26µM*,23µM*,-19
COc1ccc(-c2coc3c(C(=O)Nc4cc(OC)c(OC)c(OC)c4)cccc23)c(C)c1,?,?,3.7µM*,4.1µM*,-22
COc1cc(CNC(=O)CCCC/C=C/C(C)C)ccc1O,-12%,-14%,8.9µM*!,11µM*!,6
COc1ccccc1OC(C)C(=O)N1CCC(Cc2ccccc2)CC1 (centres undefined),-9%,-4%,?,16µM*,-72*
COc1cc(/C=C/c2nc3ccccc3c(=O)n2-c2ccc(Br)c(C)c2)ccc1O,.,.,16µM*,21µM*,.
Cn1cccc1/C=C1\C(=O)NC(=O)N(Cc2ccccc2Cl)C1=O,-29%,-11%,4.6µM*,5.8µM*,27
COc1cccc(O)c1CN1CCCC(C(=O)c2ccccc2SC)C1 (centres undefined),?,?,18µM*,16µM*,-29
CC12CCC3C(CCC4CC(=O)OCC43C)C1CCC2O (centres undefined),0%,-12%,-5%,3%,20
CC(C)[C@H](NC(=O)[C@H](CCC(=O)O)NC(=O)[C@H](Cc1ccccc1)NC(=O)[C@H](C)NC(=O)[C@@H](N)Cc1ccc(O)cc1)C(=O)N[C@H](C(=O)NCC(N)=O)C(C)C,.,.,-16%[4.12 µM],?,.
COCCCN1Cc2ccccc2C1=N,0%,12%,-5%,-3%,17
C=C1C2C[C@]3(C4CC5[C@@]6(C)CC[C@H](O)[C@@]5(C3CC2=O)C4[N+]([O-])(CC)C6)[C@@H]1O (some centres undefined),.,.,-8%[9.04 µM],12%[9.04 µM],.
Clc1ccc(CSc2nnc(-c3ccccn3)n2Cc2ccco2)cc1Cl,?,?,?,?,-1
CCOC(=O)C(O)(c1ccc(NC(=S)NC(=O)c2ccc(Cl)cc2Cl)c(C)c1)C(F)(F)F (centres undefined),16µM*,23µM*,12µM*,?,-54*
COC(=O)C1=C(c2ccc(OCc3ccccc3)cc2)C[C@@H]2CC[C@H]1N2C(=O)NC1CCN(Cc2ccccc2)CC1,?,?,7.3µM*,8.2µM*,-21
O=[N+]([O-])/C=C/c1c(Cl)cccc1Cl,?,?,1.3µM*,0.46µM*,-99*
CCCCCCN1CCN(c2ccccc2Cl)CC1,-2%,0%,?,?,46
CCCCn1c(N)c(C(=O)OCCOC)c2nc3ccccc3nc21,14%,16%,-26%,3%,.
SMILES,HT1080-NT tox,HT1080 IDH1KD tx,TDP1 cell noCPT,TDP1 cell CPT,IL-1B inflam inh
C[C@H](N)C(=O)c1ccccc1,.,.,-14%,-10%,.
O=C1NCCOC(=O)[C@H](Cc2ccc(F)cc2)CC/C=C/C[C@@H]1CC(=O)N(CCO)Cc1ccccc1,11%,6%,?,16µM*,29
CCCNC(=O)c1c(N)n(CC2CCCO2)c2nc3ccccc3nc12 (centres undefined),-16%,-22%,21µM*,?,-27
Cn1c(O)c(C=NCCN2CCOCC2)c(=O)n(C)c1=S,-24%,-20%,?,2%,-16
CCC(=C(c1ccc(O)cc1)c1ccc(OCCN(C)C)cc1)c1ccccc1,0%,0%,-23%,-7%,5
COc1cc(CCN)cc(OC)c1OC,.,.,-13%[92.5 µM],5%[92.5 µM],.
O[C@H]1[C@H]2[C@H](O)CCCN2C[C@H]1O,.,.,-16%,8%,.
O=C(CCCN1CCC2(CC1)C(=O)NCN2c1ccccc1)c1ccc(F)cc1,-2%,0%,?,?,-8
COc1cc2nc(N3CCCN(C)CC3)nc(N(C)C3CCN(C)CC3)c2cc1OC,.,.,6.3µM*,6.3µM*,.
O=C1CN=C(c2cccs2)c2c(sc3c2CCCC3)N1,11µM*,10µM*,?,16µM*,29
Oc1ccc2c3c1O[C@H]1c4[nH]c5c(c4C[C@@]4(O)[C@@H](C2)N(CC2CC2)CC[C@]314)C[C@]1(O)[C@H]2Cc3ccc(O)c4c3[C@@]1(CCN2CC1CC1)[C@@H]5O4,.,.,-4%,-5%,.
Cc1ccc(N2CC(C(=O)Nc3cc(S(=O)(=O)N4CCCCC4)ccc3C)CC2=O)cc1 (centres undefined),-7%,-15%,5.8µM*,?,-20
CCC(c1nnnn1Cc1ccccc1)N1CCC(n2c(=O)[nH]c3ccccc32)CC1 (centres undefined),26µM*,?,4.6µM*,5.8µM*,-5
O=c1c2ccccc2nc(N2CCCC2)n1-c1ccc(Cl)cc1,-17%,-1%,16µM*,21µM*,25
Cc1ccc2nc(N)[nH]c(=O)c2c1Sc1ccncc1,.,.,0.38µM*,?,.
COc1ccc(NC(=O)CN2C3CCC2CC(O)(c2cccnc2)C3)cc1OC (centres undefined),-2%,-4%,-17%,-11%,-19
O=c1[nH]c2ccccc2c(=O)n1-c1ccc(Cl)cc1Cl,-4%,-26%,18µM*,16µM*,-9
